High-throughput results from PubChem BioAssay.
Hits are enriched below; roughly 21% of the tested compounds scored in any of these assays.
Pf growth 96h: P. falciparum growth inhibition at 96 hours. P. falciparum luciferase reporter growth, 96 h. Potency, µM (top dose mostly 28.7 µM), without a hit: at the highest dose activity change, negative = inhibition, most hits filed as inhibitors. 320,000 compounds, 6.9% hits. AID 504834; also: potency is read from the fitted curve at half-maximal effect; % is scaled to controls: 0 for no effect and ±100 for the full control effect
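P. falciparum expressing integrated firefly luciferase grown in erythrocytes (2% hematocrit, 0.05% parasitemia final) with compounds for 96 hours at 37 C, 5% CO2. Growth inhibition read as loss of luminescence after adding luciferase detection reagent.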
Pf growth 48h: inhibits P. falciparum growth in the first generation, 48 h; Potency, µM (titrated, usually from 28.7 µM), inactives show top-dose activity change, negative = inhibition, actives largely listed as inhibitors; 310,000 compounds, 5.9% hits; P. falciparum luciferase growth in erythrocytes, 48 h; also: potency is read from the fitted curve at half-maximal effect; % is scaled to controls: 0 for no effect and ±100 for the full control effect
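Growth was read as firefly luciferase luminescence after a 48 h, 37 C, 5% CO2 exposure of compounds to reporter-bearing P. falciparum cultures (0.1% parasitemia, 2% hematocrit final) in Albumax-supplemented RPMI 1640.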
Cycloheximide cs: counter-screen hit for Shiga toxin inhibitors, cycloheximide | max response, % | cell reporter, cycloheximide protein synthesis inhibition counterscreen | 300,000 compounds, 12% hits | AID 2314; in the data active = max response mostly above about 13%, no sharp cut-off; inactive = mostly below about 14%; also: read at 38.3 µM for the half of the compounds with a filed dose; 0% is about no effect
HCV inh: inhibitors of hepatitis C virus infection. 340,000 compounds, 3.4% hits. Huh7.5.1 HCVcc-Cre infection, luciferase reporter, 44 h. Potency, µM (top dose mostly 41.8 µM), without a hit: top-dose activity change, negative = inhibition, most hits filed as inhibitors; also: potency is read from the fitted curve at half-maximal effect; % is scaled to controls: 0 for no effect and ±100 for the full control effect
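Compounds are dispensed onto cells plated 4 h earlier at 1,000 per well, with HCVcc-Cre virus (about 0.5 moi) added next. Following 44 h of culture, luminescent signal is measured for 15 sec after 15 min with substrate at room temperature.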
Shiga inhibitor: Shiga toxin inhibition; Vero cells, Shiga toxin protein synthesis inhibition reporter; inhibition, % at 38.7 µM; 290,000 compounds, 9.2% hits; in the data active = inhibition mostly above about 28%, no sharp cut-off; inactive = mostly below about 43%; also: 0% is about no effect
AMA1 RON2 block: disrupts binding of P. falciparum AMA1 to RON2; AlphaScreen AMA1-biotinylated RON2 peptide binding; Potency, µM (titrated, usually from 58.2 µM), for inactives: at the top dose activity change, negative = inhibition, actives largely listed as inhibitors; 360,000 compounds, 0.2% hits;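 also: potency is read from the fitted curve at half-maximal effect; 0% = vehicle wells and -100% = peptide control; nearly all actives have a fitted effect of over 45% in size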
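AMA1 (3D7) with his tag at 25 nM final met compounds first, then biotinylated RON2 peptide at 25 nM; detection used donor plus acceptor beads, 10 µg/mL apiece, read by AlphaScreen after 30 min at room temperature.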
Active calls of the source: *; i = inactive; ? = inconclusive; nt = no result given; [ ] = dose if it differs, or a comment. Unless noted, calls follow the shape of the dose curve; as a rule, active = well fitted curve in the direction sought with a large enough effect; inconclusive = small, poorly fitted or top-dose-only effect, or another doubt; inactive = no such curve, though single readings can be large; an effect the other way counts as inactive or inconclusive.

SMILES	Pf growth 96h	Pf growth 48h	Cycloheximide cs	HCV inh	Shiga inhibitor	AMA1 RON2 block
O=C(NC1CCCc2ccccc21)c1n[nH]c(=O)c2ccccc12 (configuration not stated)	?	?	-3	22µM*	-9	5%
COCCNc1ncnc2c1cnn2-c1ccc(Cl)cc1	nt	nt	43*	-5%	73*	18%
O=C1NC(=O)C2(CCCCC2C2CCCCC2)N1 (configuration not stated)	nt	nt	nt	15%	nt	0%
Cc1ccc(-n2nc3c(=O)n(CC(=O)NCCc4ccccc4C)nc(C)c3c2C)cc1	39%	?	7	5µM*	-8	21%
Cc1ccc(-c2csc(N3CCC(NS(=O)(=O)c4ccc5c(c4)OCCO5)CC3)n2)cc1	9.3µM*	?	-1	10µM*	-3	-25%
Cc1ccccc1Cn1c(C)c(C(=O)NCCC#N)sc1=O	nt	nt	nt	nt	nt	5%
Cc1cc(Cl)c2oc(C(=O)N(C)Cc3cc(C)[nH]n3)c(C)c2c1	9%	0%	10	?	12	-7%
COc1ccc(Cc2nc(C(=O)Nc3ccccc3)cs2)cc1	34%	nt	39*	?	52*	-9%
Cc1ccc(C)c(C(=O)Cn2ncc(Cl)c(Cl)c2=O)c1	nt	?	15	10µM*	-20	0%
COc1ccc(C(C)=O)cc1CN1C(=O)C(C)ON=C1c1ccccn1 (configuration not stated)	nt	nt	nt	nt	nt	-3%
CN(CC(O)COc1ccc2ccccc2c1)C1CCCCC1 (configuration not stated)	10%	?	-1	?	-15	-14%
O=C(O)[C@H](Cc1c[nH]c2ccccc12)N1C(=O)C2=CCCC=C2C1=O	nt	nt	-3	nt	4	nt
CS(=O)(=O)N(Cc1ccccc1)c1ccc(C(=O)Nc2ccccc2C(=O)O)cc1	14%	?	1	6%	nt	-4%
COc1ccc(/C=N/N=C/c2ccc(OC)cc2)cc1	?	?	25*	7%	46	-5%
CCOc1ccccc1-c1nc2c(s1)CCc1onc(-c3ccc(OC)cc3)c1-2	nt	nt	nt	16%	nt	1%
CC(C)C1Cc2ccccc2-c2[nH]c(=S)[nH]c(=O)c21 (configuration not stated)	nt	nt	nt	7%	nt	88%
O=C(c1ccco1)N1CCN(C(=O)c2cccs2)CC1	nt	10%	-3	3%	0	6%
O=C(Nc1ccccc1Cl)Nc1ccccc1Cl	68%	22%	21*	-29%	32	15%
O=C(OCC(=O)N1CCN(Cc2ccccc2)CC1)c1cc(Cl)ccc1[N+](=O)[O-]	-7%	3%	nt	5%	nt	7%[11.6 µM]
Cc1ccc(NC(=O)c2cc(S(=O)(=O)N3CCOCC3)cs2)cc1	34%	?	-3	?	-5	-3%
COc1c(O)ccc(/C=N/NC(=O)c2ccc3c(c2)OCCO3)c1[N+](=O)[O-]	147%	198%	21*	?	52*	9%
CCc1nc2ccc(C(=O)NCc3ccc4c(c3)OCO4)cn2c1N(CCC(C)C)CCN(C)C	nt	nt	nt	nt	nt	7%
C/C(=N/NC(=O)c1ccc(Br)o1)c1cccc(NC(=O)c2ccc(F)cc2)c1	?	?	49*	?	120*	8%
O=C(CSc1nc2ccccc2o1)Nc1nc2ccccc2s1	nt	42%	43*	-2%	49*	24%
Cc1nn(C)cc1/C=N/NC(=O)c1ccc2c(c1)OCO2	49%	32%	16*	-5%	26	8%
SMILES	Pf growth 96h	Pf growth 48h	Cycloheximide cs	HCV inh	Shiga inhibitor	AMA1 RON2 block
Cc1ccc(CNC(=O)c2nn(C)c3c2CS(=O)(=O)c2ccccc2-3)cc1	143%	-2%	0	-25%	17	-19%
O=[N+]([O-])c1ccc(-c2cnc(SC(c3ccccc3)c3ccccc3)[nH]2)cc1	7.4µM*	?	-2	?	-9	?
Cn1cc([N+](=O)[O-])c(C(=O)Nc2ccc3nc(-c4ccccc4)[nH]c3c2)n1	29%	?	42*	?	47*	-1%
COc1ccc(-c2nc3ccc(Cl)cn3c2Cc2cccc(Cl)c2)cc1OC	nt	nt	nt	nt	nt	-10%
CC1CCC(NC(=O)c2cc3c(=O)n(C)c4ccccc4c3n2C)CC1 (configuration not stated)	-12%	nt	18*	2%	17	-4%
Cc1ccc(S(=O)(=O)N(C)C)cc1NC(=O)CSc1nc2ccccc2[nH]1	9.3µM*	?	-2	-4%	-11	2%
N=c1oc2cc(O)ccc2cc1C(=O)Nc1ccc(Br)cc1	0.74µM*	46%	29*	?	41*	4%
Cc1ccc(Nc2nc(N)nc(CN3CCN(c4ccccc4)CC3)n2)cc1Cl	?	?	1	?	-8	-9%
Cc1cc(OCCCCOc2ccc(S(N)(=O)=O)c(C)c2)ccc1S(N)(=O)=O	24%	-18%	-2	?	3	-2%
Cc1nc(CC(=O)c2ccc(O)c(C)c2O)cs1	-6%	2%	9.7*	10%	47*	-6%
CCN(CC)S(=O)(=O)c1ccc(NC(=O)c2ccc(N3CCCC3=O)cc2)cc1	nt	nt	nt	?	nt	29%
O=C(Nc1ccccc1N1CCCC1)c1cc2ccccc2o1	1%	?	52*	?	97*	?
Cc1cc(F)ccc1C(O)c1ncc(-c2cccc3ccccc23)[nH]1 (configuration not stated)	nt	nt	nt	nt	nt	-9%
Cc1cccc(NC(=O)C(=O)N/N=C/c2ccncc2)c1	9%	17%	1	3%	9	16%
CS(=O)(=O)N(CC(=O)N1CCC(C(N)=O)CC1)Cc1ccc(Cl)c(Cl)c1	-14%	82%	-2	11%	-9	-5%
O=C(COc1ccccc1)Nc1cccc(-c2cn3cccnc3n2)c1	6.6µM*	9.3µM*	12	-28%	21	-11%
NC(=O)C1=C[C@@H](c2ccc(C(F)(F)F)cc2)C[C@@H](OCCCCO)O1	13%	11%	7	44%	-11	4%
COc1ccccc1C(=O)NCCC(=O)NCC(c1ccco1)N1CCCC1 (configuration not stated)	12µM*	-27%	nt	6%	nt	-4%[11.6 µM]
N#Cc1nc(-c2cccs2)oc1NCCc1ccccc1	-19%	nt	34	-17%	74*	-12%
CC(/C=N/N1CCN(c2ccccc2)CC1)=C\c1ccco1	i	63%	44*	-6%	37	-24%
